Test results: PubChem BioAssay AID1159580 (chemical genetic matrix, 2015)
Screen size: about 5,500 compounds; about 2,000 (36%) were called active. Inconclusive results (about 18%) are left out. No stated cut-off is given here; in the data, active means normalized growth mostly below about 0.91 (no sharp cut-off); inconclusive means no clear call, values can overlap the other calls; inactive means mostly above about 0.92. Some of the results follow.

Assay: chemical genetic growth profiling, strain panel (AID 1159580);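 further: tested at 20 µM; growth read once vehicle control cultures reached saturation at 30 °C; 1 = growth at the plate median or of vehicle wells; lower values mean less growth of the strain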
Settings: S. cerevisiae deletion strains, growth OD
[1] = locus YDL101C, strain DUN1, active compounds read low
[2] = locus YHR030C, strain SLT2, active compounds read low

Measured: normalized growth

Cc1onc(-c2ccccc2Cl)c1-c1nc2ccccc2c(=O)o1
inactive: locus YAR019C, strain CDC15, active compounds read low 0.97 | locus YBL105C, strain PKC1, active compounds read low 0.975 | locus YBR135W, strain CKS1, active compounds read low 0.975 | locus YBR136W, strain MEC1, active compounds read low 0.973 | locus YBR160W, strain CDC28, active compounds read low 0.971 | locus YDL017W, strain CDC7, active compounds read low 0.969 | locus YDL028C, strain MPS1, active compounds read low 0.979 | [1] 0.963 | locus YDL108W, strain KIN28, active compounds read low 0.97 | locus YDL132W, strain cdc53, active compounds read low 0.975 | locus YDL214C, strain PRR2, active compounds read low 0.968 | locus YDR052C, strain DBF4, active compounds read low 0.969 | locus YDR054C, strain cdc34, active compounds read low 0.964 | locus YDR226W, strain ADK1, active compounds read low 0.97 | locus YDR477W, strain SNF1, active compounds read low 0.962 | locus YER123W, strain YCK3, active compounds read low 0.953 | locus YER133W, strain GLC7, active compounds read low 0.984 | locus YFL009W, strain cdc4, active compounds read low 0.974 | locus YFL029C, strain CAK1, active compounds read low 0.956 | locus YFR003C, strain YPI1, active compounds read low 0.972 | locus YFR019W, strain FAB1, active compounds read low 0.979 | locus YFR028C, strain CDC14, active compounds read low 0.973 | locus YGR040W, strain KSS1, active compounds read low 0.96 | locus YGR052W, strain FMP48, active compounds read low 1.03 | locus YGR092W, strain DBF2, active compounds read low 0.983 | [2] 0.958 | locus YHR079C, strain IRE1, active compounds read low 0.936 | locus YHR082C, strain KSP1, active compounds read low 0.991 | locus YHR205W, strain SCH9, active compounds read low 0.932 | locus YIL147C, strain SLN1, active compounds read low 0.969 | locus YJL095W, strain BCK1, active compounds read low 0.954 | locus YJL128C, strain PBS2, active compounds read low 0.925 | locus YJL157C, strain FAR1, active compounds read low 0.987 | locus YJR016C, strain ILV3, active compounds read low 0.974 | locus YJR066W, strain TOR1 (second series), active compounds read low 0.967 | locus YJR066W, strain TOR1, active compounds read low 0.978 | locus YKL048C, strain ELM1, active compounds read low 0.947 | locus YKL067W, strain YNK1, active compounds read low 0.961 | locus YKL101W, strain HSL1, active compounds read low 0.939 | locus YKL193C, strain SDS22, active compounds read low 0.969 | locus YKL203C, strain TOR2, active compounds read low 1.02 | locus YLR113W, strain HOG1, active compounds read low 0.872 | locus YLR133W, strain CKI1, active compounds read low 0.965 | locus YLR403W, strain SFP1, active compounds read low 0.953 | locus YML070W, strain DAK1, active compounds read low 0.956 | locus YMR001C, strain CDC5, active compounds read low 0.974 | locus YMR205C, strain PFK2 (second series), active compounds read low 0.955 | locus YMR277W, strain FCP1, active compounds read low 0.987 | locus YNL006W, strain LST8, active compounds read low 0.982 | locus YNL020C, strain ARK1, active compounds read low 0.969 | locus YNL161W, strain CBK1, active compounds read low 0.969 | locus YNL183C, strain NPR1, active compounds read low 0.96 | locus YNL207W, strain RIO2, active compounds read low 0.97 | locus YNL222W, strain SSU72, active compounds read low 0.975 | locus YNL307C, strain MCK1 (second series), active compounds read low 0.987 | locus YOL078W, strain AVO1, active compounds read low 0.976 | locus YOL136C, strain PFK27, active compounds read low 0.958 | locus YOR061W, strain CKA2, active compounds read low 0.961 | locus YOR119C, strain RIO1, active compounds read low 0.983 | locus YOR231W, strain MKK1, active compounds read low 0.929 | locus YOR329C, strain SCD5, active compounds read low 0.966 | locus YPL031C, strain PHO85, active compounds read low 0.978 | locus YPL153C, strain RAD53, active compounds read low 0.956 | locus YPL204W, strain HRR25, active compounds read low 0.978 | locus YPL209C, strain IPL1, active compounds read low 0.969 | locus YPL256C, strain CLN2, active compounds read low 0.882 | locus YPR025C, strain CCL1, active compounds read low 0.975 | locus YPR106W, strain ISR1, active compounds read low 0.96 | locus YPR111W, strain DBF20, active compounds read low 0.963 | strain NNK1, active compounds read low 0.958 | strain TSCII, active compounds read low 0.968

Cc1cccc2nc(-c3ccccc3)oc(=O)c12
inactive: locus YAL013W, strain DEP1, active compounds read low 0.966 | locus YBR229C, strain ROT2, active compounds read low 0.975 | [1] 0.968 | locus YDR150W, strain NUM1, active compounds read low 0.934 | locus YEL061C, strain CIN8, active compounds read low 0.936 | locus YGR078C, strain PAC10, active compounds read low 0.959 | locus YGR229C, strain SMI1, active compounds read low 0.984 | [2] 0.708 | locus YHR087W, strain rtc3, active compounds read low 0.953 | locus YJL187C, strain SWE1, active compounds read low 0.946 | locus YJR043C, strain POL32, active compounds read low 0.971 | locus YJR075W, strain HOC1, active compounds read low 0.942 | locus YKL190W, strain CNB1, active compounds read low 0.987 | locus YLR039C, strain RIC1, active compounds read low 0.826 | locus YLR058C, strain SHM2 (second series), active compounds read low 0.968 | locus YLR262C, strain YPT6, active compounds read low 0.942 | locus YML094W, strain GIM5, active compounds read low 0.88 | locus YMR219W, strain ESC1, active compounds read low 0.976 | locus YMR263W, strain SAP30, active compounds read low 0.958 | locus YMR307W, strain GAS1, active compounds read low 0.735 | locus YNL128W, strain TEP1, active compounds read low 0.974 | locus YNL153C, strain GIM3, active compounds read low 0.975 | locus YNL298W, strain CLA4 (second series), active compounds read low 0.95 | locus YNL322C, strain KRE1, active compounds read low 0.983 | locus YNR030W, strain Alg12, active compounds read low 0.929 | locus YOL006C, strain TOP1, active compounds read low 0.801 | locus YPL241C, strain CIN2, active compounds read low 0.915 | locus YPR135W, strain CTF4, active compounds read low 0.812
active: locus YLR085C, strain ARP6, active compounds read low 0.744 | locus YPL055C, strain LGE1, active compounds read low 0.781
